According to ChEMBL document CHEMBL1961873, “Compounds: GSK PKIS; Assays: Nanosyn kinase panel” (2012):

Columns and labels:
[1] = target: Protein kinase C gamma type (Homo sapiens) (UniProt P05129); conditions: at 1 µM;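 note: each value is an averaged percent inhibition of the enzyme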
[2] = target: T1, Protein kinase C iota type (Homo sapiens) (UniProt P41743); conditions: at 0.1 µM
T1 sequence (whole entry): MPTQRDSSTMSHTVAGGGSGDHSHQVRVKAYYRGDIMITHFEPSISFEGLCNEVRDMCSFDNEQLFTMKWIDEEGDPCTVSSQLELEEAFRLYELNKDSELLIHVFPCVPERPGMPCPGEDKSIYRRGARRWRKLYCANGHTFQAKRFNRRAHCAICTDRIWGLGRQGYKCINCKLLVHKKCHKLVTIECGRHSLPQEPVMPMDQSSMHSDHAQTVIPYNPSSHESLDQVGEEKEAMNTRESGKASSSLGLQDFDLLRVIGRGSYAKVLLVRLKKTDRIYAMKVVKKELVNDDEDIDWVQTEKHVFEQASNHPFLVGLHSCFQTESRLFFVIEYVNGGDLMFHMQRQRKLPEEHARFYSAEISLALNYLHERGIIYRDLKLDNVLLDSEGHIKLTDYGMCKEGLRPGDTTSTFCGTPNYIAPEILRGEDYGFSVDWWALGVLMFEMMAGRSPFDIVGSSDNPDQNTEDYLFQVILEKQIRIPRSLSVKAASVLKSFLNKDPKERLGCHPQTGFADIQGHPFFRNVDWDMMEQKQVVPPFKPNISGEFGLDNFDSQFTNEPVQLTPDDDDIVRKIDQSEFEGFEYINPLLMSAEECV

[3] = target: T1, Protein kinase C iota type (Homo sapiens); conditions: at 1 µM
[4] = target: Protein kinase C theta type (Homo sapiens) (UniProt Q04759); conditions: at 0.1 µM
Sequence of Protein kinase C theta type (Homo sapiens) (Q04759 whole entry, looked up): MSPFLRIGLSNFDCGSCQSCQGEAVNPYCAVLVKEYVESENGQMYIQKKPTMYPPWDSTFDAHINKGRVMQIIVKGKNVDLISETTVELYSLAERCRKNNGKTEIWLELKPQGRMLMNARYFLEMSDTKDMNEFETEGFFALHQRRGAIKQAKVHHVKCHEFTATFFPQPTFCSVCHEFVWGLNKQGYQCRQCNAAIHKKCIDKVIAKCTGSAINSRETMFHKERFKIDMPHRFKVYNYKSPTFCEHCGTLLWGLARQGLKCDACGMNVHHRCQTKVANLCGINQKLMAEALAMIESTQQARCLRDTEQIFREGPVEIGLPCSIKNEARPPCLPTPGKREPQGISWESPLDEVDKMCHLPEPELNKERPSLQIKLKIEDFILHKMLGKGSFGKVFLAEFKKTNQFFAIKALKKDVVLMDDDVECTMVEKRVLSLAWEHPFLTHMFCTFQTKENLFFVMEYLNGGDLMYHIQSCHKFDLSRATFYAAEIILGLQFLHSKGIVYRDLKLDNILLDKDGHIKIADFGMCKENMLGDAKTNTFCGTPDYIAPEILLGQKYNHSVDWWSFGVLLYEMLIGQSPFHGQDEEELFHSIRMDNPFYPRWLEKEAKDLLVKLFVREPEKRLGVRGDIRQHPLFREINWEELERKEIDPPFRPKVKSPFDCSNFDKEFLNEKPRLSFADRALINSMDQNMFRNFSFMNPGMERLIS

[5] = target: Protein kinase C theta type (Homo sapiens) (UniProt Q04759); conditions: at 1 µM
[6] = target: Protein kinase C beta type (Homo sapiens) (UniProt P05771); conditions: at 0.1 µM
Sequence of Protein kinase C beta type (Homo sapiens) (P05771 2-671 limits assumed): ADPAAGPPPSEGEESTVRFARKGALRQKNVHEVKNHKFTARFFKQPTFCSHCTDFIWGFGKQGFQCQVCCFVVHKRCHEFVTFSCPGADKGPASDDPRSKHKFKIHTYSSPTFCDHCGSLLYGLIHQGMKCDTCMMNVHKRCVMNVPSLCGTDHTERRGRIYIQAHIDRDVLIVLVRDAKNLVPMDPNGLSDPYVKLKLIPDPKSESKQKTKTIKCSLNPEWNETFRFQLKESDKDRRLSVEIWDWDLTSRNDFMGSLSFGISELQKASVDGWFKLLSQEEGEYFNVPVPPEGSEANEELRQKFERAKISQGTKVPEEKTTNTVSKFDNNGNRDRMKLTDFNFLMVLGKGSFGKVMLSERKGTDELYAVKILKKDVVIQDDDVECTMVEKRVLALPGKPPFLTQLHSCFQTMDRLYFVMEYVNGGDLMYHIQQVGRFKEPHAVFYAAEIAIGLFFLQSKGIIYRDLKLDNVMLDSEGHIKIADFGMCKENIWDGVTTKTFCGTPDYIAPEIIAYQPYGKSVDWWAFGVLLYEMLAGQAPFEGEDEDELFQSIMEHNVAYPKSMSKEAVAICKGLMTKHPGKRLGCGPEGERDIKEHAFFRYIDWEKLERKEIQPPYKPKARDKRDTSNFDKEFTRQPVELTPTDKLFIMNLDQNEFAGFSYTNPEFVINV

[7] = target: Protein kinase C beta type (Homo sapiens) (UniProt P05771); conditions: at 1 µM
[8] = target: T2, Serine/threonine-protein kinase D1 (Homo sapiens) (UniProt Q15139); conditions: at 0.1 µM
T2 sequence (whole entry): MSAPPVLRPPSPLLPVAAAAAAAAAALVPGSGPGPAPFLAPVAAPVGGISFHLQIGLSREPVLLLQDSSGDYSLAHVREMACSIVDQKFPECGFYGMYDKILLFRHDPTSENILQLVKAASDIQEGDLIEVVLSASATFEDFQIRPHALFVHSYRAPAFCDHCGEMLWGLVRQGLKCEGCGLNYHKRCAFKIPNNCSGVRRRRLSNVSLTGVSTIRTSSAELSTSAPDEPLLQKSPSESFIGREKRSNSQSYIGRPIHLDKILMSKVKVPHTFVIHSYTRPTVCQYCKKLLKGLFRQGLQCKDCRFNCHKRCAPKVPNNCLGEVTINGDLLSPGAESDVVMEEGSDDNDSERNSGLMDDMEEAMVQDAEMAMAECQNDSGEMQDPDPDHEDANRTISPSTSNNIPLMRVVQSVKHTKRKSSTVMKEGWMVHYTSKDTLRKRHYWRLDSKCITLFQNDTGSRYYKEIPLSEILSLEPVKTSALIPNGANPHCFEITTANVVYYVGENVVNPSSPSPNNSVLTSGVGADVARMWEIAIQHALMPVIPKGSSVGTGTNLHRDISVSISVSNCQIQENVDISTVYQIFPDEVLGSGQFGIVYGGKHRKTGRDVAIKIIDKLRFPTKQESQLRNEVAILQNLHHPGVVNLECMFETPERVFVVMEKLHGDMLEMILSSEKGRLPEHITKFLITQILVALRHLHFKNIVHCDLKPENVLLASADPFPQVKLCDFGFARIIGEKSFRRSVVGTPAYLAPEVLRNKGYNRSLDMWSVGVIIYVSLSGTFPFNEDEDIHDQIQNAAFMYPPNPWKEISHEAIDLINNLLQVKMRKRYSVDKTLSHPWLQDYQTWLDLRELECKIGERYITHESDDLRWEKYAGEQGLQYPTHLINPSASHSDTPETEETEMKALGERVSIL

[9] = target: T2, Serine/threonine-protein kinase D1 (Homo sapiens); conditions: at 1 µM
[10] = target: T3, Serine/threonine-protein kinase D2 (Homo sapiens) (UniProt Q9BZL6); conditions: at 0.1 µM
T3 sequence (whole entry): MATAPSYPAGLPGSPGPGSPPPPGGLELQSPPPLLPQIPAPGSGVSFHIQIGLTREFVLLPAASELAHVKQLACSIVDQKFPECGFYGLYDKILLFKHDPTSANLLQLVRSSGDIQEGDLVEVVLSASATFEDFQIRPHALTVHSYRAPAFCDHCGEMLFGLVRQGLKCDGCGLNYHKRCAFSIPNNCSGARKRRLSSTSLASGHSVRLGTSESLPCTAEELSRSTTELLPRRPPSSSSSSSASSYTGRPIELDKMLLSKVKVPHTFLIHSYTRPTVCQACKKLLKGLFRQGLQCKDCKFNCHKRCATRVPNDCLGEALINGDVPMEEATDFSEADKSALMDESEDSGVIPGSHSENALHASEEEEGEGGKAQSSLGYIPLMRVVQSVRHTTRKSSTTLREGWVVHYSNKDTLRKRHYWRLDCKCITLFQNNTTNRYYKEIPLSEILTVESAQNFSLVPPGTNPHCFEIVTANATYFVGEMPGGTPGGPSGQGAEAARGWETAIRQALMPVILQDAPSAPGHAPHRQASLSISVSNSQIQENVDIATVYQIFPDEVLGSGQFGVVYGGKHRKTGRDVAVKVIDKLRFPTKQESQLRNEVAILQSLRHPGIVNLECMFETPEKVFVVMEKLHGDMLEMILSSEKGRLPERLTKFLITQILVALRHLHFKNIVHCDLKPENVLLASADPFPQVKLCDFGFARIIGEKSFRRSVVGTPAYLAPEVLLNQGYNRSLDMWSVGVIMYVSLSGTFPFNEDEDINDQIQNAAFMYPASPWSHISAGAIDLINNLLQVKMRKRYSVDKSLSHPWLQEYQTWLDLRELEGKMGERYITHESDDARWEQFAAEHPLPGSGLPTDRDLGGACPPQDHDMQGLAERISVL

[11] = target: T3, Serine/threonine-protein kinase D2 (Homo sapiens); conditions: at 1 µM
[12] = target: T4, Serine/threonine-protein kinase D3 (Homo sapiens) (UniProt O94806); conditions: at 0.1 µM
T4 sequence (whole entry): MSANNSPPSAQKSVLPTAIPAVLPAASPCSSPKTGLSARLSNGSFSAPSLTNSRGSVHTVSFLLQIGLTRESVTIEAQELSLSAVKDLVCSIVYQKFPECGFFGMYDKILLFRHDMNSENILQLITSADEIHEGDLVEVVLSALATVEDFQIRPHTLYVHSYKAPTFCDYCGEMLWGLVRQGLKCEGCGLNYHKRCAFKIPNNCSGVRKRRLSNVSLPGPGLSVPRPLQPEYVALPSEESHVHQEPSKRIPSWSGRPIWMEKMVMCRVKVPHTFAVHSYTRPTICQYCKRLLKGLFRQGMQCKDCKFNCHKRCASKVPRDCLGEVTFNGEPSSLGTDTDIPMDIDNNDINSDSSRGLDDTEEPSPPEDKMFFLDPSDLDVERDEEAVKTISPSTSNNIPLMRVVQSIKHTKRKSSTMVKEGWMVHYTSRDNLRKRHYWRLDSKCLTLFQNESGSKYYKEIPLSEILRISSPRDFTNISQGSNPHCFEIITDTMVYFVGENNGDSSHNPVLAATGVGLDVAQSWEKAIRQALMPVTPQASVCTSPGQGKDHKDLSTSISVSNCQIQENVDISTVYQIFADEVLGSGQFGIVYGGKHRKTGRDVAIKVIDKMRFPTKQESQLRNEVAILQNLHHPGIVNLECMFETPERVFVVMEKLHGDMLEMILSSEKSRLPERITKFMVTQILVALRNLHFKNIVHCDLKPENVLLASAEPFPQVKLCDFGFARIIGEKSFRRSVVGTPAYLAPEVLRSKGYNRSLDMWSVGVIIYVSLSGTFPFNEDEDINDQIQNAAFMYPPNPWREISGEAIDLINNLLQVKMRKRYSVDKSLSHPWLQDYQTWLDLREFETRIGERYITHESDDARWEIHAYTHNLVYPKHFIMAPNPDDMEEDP

[13] = target: T4, Serine/threonine-protein kinase D3 (Homo sapiens); conditions: at 1 µM
[14] = target: T5, cGMP-dependent protein kinase 1 (Homo sapiens) (UniProt Q13976); conditions: at 0.1 µM
T5 sequence (whole entry): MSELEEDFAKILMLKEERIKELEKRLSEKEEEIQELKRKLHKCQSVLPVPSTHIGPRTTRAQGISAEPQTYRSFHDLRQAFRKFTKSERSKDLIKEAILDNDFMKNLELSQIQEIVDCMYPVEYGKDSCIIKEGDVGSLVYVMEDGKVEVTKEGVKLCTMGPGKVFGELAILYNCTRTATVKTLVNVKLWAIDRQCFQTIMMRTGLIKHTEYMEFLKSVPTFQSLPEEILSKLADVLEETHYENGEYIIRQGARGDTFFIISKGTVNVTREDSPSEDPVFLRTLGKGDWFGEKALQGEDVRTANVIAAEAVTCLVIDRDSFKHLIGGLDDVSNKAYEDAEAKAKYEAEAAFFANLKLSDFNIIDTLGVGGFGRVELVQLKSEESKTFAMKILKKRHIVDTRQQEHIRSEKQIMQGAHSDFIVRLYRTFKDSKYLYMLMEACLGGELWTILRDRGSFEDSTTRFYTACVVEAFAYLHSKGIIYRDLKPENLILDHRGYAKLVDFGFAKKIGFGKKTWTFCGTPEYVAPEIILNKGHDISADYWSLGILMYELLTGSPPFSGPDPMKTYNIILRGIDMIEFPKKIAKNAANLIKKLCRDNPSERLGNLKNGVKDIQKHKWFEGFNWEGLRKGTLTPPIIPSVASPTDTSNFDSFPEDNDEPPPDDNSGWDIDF

[15] = target: T5, cGMP-dependent protein kinase 1 (Homo sapiens); conditions: at 1 µM
[16] = target: T6, cGMP-dependent protein kinase 2 (Homo sapiens) (UniProt Q13237); conditions: at 0.1 µM
T6 sequence (whole entry): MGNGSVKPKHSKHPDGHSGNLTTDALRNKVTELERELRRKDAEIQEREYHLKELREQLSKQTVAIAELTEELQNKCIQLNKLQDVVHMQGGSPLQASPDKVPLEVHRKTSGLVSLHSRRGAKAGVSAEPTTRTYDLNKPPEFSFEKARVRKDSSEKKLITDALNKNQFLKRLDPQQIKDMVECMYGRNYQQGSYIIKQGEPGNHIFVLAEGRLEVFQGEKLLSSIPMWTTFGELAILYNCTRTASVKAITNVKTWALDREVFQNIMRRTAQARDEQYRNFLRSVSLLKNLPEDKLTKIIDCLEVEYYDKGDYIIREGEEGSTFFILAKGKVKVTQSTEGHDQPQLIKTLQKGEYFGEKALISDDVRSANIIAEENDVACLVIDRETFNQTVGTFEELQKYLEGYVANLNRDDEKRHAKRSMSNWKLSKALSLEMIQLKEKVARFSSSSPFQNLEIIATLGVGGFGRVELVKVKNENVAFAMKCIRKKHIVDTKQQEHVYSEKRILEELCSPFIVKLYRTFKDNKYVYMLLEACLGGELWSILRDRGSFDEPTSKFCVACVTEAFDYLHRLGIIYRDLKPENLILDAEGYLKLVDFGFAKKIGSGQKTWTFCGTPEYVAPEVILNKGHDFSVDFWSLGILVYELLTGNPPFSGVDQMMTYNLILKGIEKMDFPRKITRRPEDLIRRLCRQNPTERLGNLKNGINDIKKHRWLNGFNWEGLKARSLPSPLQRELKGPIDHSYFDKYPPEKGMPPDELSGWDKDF

[17] = target: T6, cGMP-dependent protein kinase 2 (Homo sapiens); conditions: at 1 µM
[18] = target: T7, cAMP-dependent protein kinase catalytic subunit PRKX (Homo sapiens) (UniProt P51817); conditions: at 0.1 µM
T7 sequence (whole entry): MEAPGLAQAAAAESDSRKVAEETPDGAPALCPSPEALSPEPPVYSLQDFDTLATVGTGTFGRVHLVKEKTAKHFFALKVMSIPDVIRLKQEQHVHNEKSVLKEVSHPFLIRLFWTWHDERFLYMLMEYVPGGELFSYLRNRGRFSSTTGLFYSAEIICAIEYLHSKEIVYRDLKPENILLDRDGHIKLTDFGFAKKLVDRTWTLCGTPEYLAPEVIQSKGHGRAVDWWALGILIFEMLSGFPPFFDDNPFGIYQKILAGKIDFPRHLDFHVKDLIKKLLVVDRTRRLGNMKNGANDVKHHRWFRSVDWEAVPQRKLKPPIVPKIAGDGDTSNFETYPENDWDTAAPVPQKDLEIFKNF

[19] = target: T7, cAMP-dependent protein kinase catalytic subunit PRKX (Homo sapiens); conditions: at 1 µM
[20] = target: Rho-associated protein kinase 1 (Homo sapiens) (UniProt Q13464); conditions: at 0.1 µM;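 note: values are mean percent inhibition of ROCK1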
Sequence of Rho-associated protein kinase 1 (Homo sapiens) (Q13464 2-1354 limits assumed): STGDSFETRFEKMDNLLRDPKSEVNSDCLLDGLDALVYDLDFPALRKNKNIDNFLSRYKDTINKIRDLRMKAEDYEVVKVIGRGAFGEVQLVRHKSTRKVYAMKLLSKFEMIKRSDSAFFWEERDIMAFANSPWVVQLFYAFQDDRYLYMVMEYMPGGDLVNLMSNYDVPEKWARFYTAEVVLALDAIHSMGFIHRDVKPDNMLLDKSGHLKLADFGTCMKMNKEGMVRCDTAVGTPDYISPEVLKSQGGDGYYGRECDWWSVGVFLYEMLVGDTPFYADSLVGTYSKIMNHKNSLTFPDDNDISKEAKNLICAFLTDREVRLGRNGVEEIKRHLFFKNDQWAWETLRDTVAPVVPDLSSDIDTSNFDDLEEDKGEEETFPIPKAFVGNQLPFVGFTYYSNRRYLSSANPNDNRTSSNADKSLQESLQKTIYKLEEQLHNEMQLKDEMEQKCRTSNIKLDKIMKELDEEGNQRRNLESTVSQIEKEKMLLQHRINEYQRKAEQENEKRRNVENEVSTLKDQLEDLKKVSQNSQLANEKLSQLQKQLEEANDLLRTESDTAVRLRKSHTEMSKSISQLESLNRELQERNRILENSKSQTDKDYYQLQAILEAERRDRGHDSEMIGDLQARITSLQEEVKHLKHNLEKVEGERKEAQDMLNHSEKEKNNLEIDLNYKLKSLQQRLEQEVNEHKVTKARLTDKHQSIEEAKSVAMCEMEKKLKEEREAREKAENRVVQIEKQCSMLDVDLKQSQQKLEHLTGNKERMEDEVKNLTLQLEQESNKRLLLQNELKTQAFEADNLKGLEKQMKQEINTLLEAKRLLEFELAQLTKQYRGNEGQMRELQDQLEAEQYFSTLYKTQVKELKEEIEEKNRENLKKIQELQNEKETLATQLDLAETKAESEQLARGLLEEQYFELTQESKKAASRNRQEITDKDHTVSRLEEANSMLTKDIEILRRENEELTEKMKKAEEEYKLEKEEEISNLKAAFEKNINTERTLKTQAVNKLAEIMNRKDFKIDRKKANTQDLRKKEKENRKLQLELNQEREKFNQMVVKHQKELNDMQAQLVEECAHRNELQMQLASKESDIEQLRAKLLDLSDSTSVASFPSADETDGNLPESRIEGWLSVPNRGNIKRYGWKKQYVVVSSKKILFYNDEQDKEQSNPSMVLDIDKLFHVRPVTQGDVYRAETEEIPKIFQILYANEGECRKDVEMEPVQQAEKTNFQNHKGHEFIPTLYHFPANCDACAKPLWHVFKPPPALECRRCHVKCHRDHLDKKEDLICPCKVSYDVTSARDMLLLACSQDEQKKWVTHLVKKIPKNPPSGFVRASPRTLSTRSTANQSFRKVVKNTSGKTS

Compound | inhibition [1] [%] | inhibition [2] [%] | inhibition [3] [%] | inhibition [4] [%] | inhibition [5] [%] | inhibition [6] [%] | inhibition [7] [%] | inhibition [8] [%] | inhibition [9] [%] | inhibition [10] [%] | inhibition [11] [%] | inhibition [12] [%] | inhibition [13] [%] | inhibition [14] [%] | inhibition [15] [%] | inhibition [16] [%] | inhibition [17] [%] | inhibition [18] [%] | inhibition [19] [%] | inhibition [20] [%]
Cc1ccc2c(-c3ccnc(Nc4ccc5c(c4)OCCO5)n3)c(-c3ccc(C(F)(F)F)cc3)nn2n1 | 3.76 | 0.29 | 1.15 | 1.61 | 2.73 | 0.24 | 2.06 | 1.11 | 3.32 | 2.13 | 2.37 | 1.2 | 2.26 | 3.03 | 3.63 | 2.95 | 2.42 | 6.47 | 6.18 | 0.76
COc1cc(/C=N/Nc2ncnc3c2cnn3C(C)C)ccc1O | 5.96 | 1.94 | 1.52 | 1.33 | 4.03 | 1.47 | 4.67 | 1.79 | 1.16 | 1.45 | 1.41 | 1.37 | 1.6 | 3.26 | 3.14 | 0.71 | 2.16 | 0.57 | 0.81 | 0.31
COc1cccc(-n2ncc3c(N/N=C/c4ccc(C)cc4)ncnc32)c1 | -9.04 | 1.65 | 1.86 | 3.03 | 4.16 | 1.4 | 2.79 | 6.31 | 10.7 | 6.6 | 8.29 | 5.18 | 9.61 | 3.66 | 7.27 | 3.43 | 5.99 | 2.31 | 4.53 | 3.27
COC(=O)c1cncc(/C=C/c2c(C)cc(O)cc2C)c1 | 3.93 | 2.79 | 0.49 | 2.55 | 3.44 | -1.36 | 2.82 | 3.37 | 5 | 3.87 | 4 | 4.31 | 3.64 | 3.3 | 2.75 | 1.54 | 2.4 | 1.78 | 3.76 | 0.77
